Results reported in PubChem BioAssay AID624255 (Broad Institute, 2012).
Values joined by “and” are separate entries in the source; they are usually repeats but may differ in a detail not shown here. Identical values can stand only once. About 4,600 (6%) of roughly 77,000 compounds were called active. Roughly 1% stayed inconclusive and do not appear here.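 How the source made its calls: active means mean inhibition above about 93%, with at least 55% of replicates each passing it (limit read from the data, passing the limit was not always enough); inconclusive means only one of those two conditions holds; inactive means neither condition holds.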 This excerpt belongs to a sample that is enriched for actives.

Assay: growth inhibition of T. cruzi in host fibroblasts – cell-based, beta-gal Tulahuen parasites, NIH3T3 host, luminescence, primary screen (AID 624255)
Settings: T. cruzi beta-gal in NIH3T3, GalScreen luminescence, 90 h; at 8.34 µM; stronger effect = higher value

| SMILES | inhibition |
| --- | --- |
| O=C(Cc1ccccc1)N1CCCCN2[C@H](C1)[C@H](c1ccc(C#CC3(O)CCCC3)cc1)[C@@H]2CO | 84.7% (inactive) |
| COC(=O)[C@@H]1[C@@H](CO)[C@@H]2Cn3c(ccc(-c4ccc(F)cc4)c3=O)[C@H]1N2C(C)=O | -2.43% (inactive) |
| O=C(Cc1ccncc1)N1CCCCN2[C@H](CO)[C@@H](c3ccc(C#CC4(O)CCCC4)cc3)[C@H]2C1 | 63% (inactive) |
| O=C(Cc1ccccn1)N1CCCCN2[C@H](C1)[C@H](c1ccc(-c3ccccc3F)cc1)[C@@H]2CO | 16.7% (inactive) |
| C[C@H]1CN([C@@H](C)CO)C(=O)CCCn2nncc2CO[C@H]1CN(C)C(=O)Oc1ccccc1 | 32% (inactive) and -17.3% (inactive) |
| O=C(Cc1ccccc1)N1CCCCN2[C@H](CO)[C@H](c3ccc(C#Cc4ccccc4)cc3)[C@H]2C1 | 94.6% (inactive) |
| O=C(Cc1ccncc1)N1CCCCN2[C@@H](CO)[C@H](c3ccc(-c4ccncc4)cc3)[C@@H]2C1 | 60.5% (inactive) |
| C[C@H]1CN([C@@H](C)CO)C(=O)CCCn2nncc2CO[C@H]1CN(C)C(=O)Oc1cccc2ccccc12 | -20.3% (inactive) and -6.68% (inactive) |
| O=C(Cc1ccncc1)N1CCCCN2[C@@H](CO)[C@H](c3ccc(C#CC4(O)CCCC4)cc3)[C@@H]2C1 | 93.8% (inactive) |
| O=C(O)[C@H]1[C@H](CO)[C@H]2Cn3c(cccc3=O)[C@@H]1N2C(=O)c1ccccc1 | 42.5% (inactive) |
| COC(=O)C[C@@H]1CC[C@@H]2NC[C@@H](O)COC[C@H]2O1 | 54.8% (inactive) |
| COC(=O)[C@H]1[C@H](CO)[C@H]2Cn3c(ccc(-c4ccccc4F)c3=O)[C@@H]1N2C(=O)C1CCC1 | 44.2% (inactive) |
| C/C=C/c1ccc([C@H]2[C@H](CO)N3CCCCN(C(=O)Cc4ccncc4)C[C@@H]23)cc1 | 126% (active) |
| COc1cccc(-c2ccc([C@H]3[C@H]4CN(C(=O)Cc5ccncc5)CCCCN4[C@H]3CO)cc2)c1 | 80.9% (inactive) |
| COC(=O)[C@H]1[C@H](CO)[C@H]2Cn3c(ccc(-c4cccc(F)c4)c3=O)[C@@H]1N2Cc1ccccc1 | 8.82% (inactive) |
| COC(=O)[C@H]1[C@H](CO)[C@H]2Cn3c(ccc(C4=CCCC4)c3=O)[C@@H]1N2C(=O)CC1CC1 | 11.8% (inactive) |
| OC[C@@H]1[C@H]2c3ccccc3NC[C@H]2N1Cc1cccnc1 | 77.8% (inactive) |
| COc1ccc(C#Cc2ccc([C@H]3[C@H](CO)N4CCCCN(C(=O)Cc5ccccc5)C[C@@H]34)cc2)cc1 | 109% (active) |
| N#Cc1cccc(-c2ccc([C@H]3[C@@H](CO)N4CCCCN(C(=O)Cc5cccnc5)C[C@@H]34)cc2)c1 | 61.2% (inactive) |
| COc1cccc(-c2ccc3n(c2=O)C[C@@H]2[C@@H](CO)[C@H](C(=O)O)[C@H]3N2C(=O)c2cnccn2)c1 | 39.3% (inactive) |
| O=C(Cc1cccnc1)N1CCCCN2[C@@H](CO)[C@H](c3ccc(C#CC4CCCC4)cc3)[C@@H]2C1 | 110% (active) |
| COC(=O)[C@@H]1[C@@H](CO)[C@@H]2Cn3c(ccc(C4=CCCCC4)c3=O)[C@H]1N2CC1CC1 | 48.5% (inactive) |
| O=C(O)[C@H]1[C@H](CO)[C@H]2Cn3c(ccc(-c4ccccc4F)c3=O)[C@@H]1N2C(=O)c1cccnc1 | 30% (inactive) |
| O=C(Cc1ccccn1)N1CCCCN2[C@@H](CO)[C@@H](c3ccc(C#Cc4ccccc4)cc3)[C@@H]2C1 | 110% (active) |
| COc1ccc(-c2ccc([C@H]3[C@H](CO)N4CCCCN(C(=O)Cc5ccncc5)C[C@@H]34)cc2)cc1 | 102% (active) |
